# A structure can be active in one record and inactive in another. Activity calls are given as the source filed them. How the source made its calls, unless noted: active means hit-call score of the fitted dose curve at least 0.9, where 1 is the maximum; inactive means score below 0.9.
# Assays:
# [1] = read-out: Interleukin-1 alpha (IL1a), IL1A (gene 3552); test: BSK_LPS_IL1a: BioMAP Diversity Plus: LPS Assay for Interleukin-1 alpha (IL1a) Biomarker Activity (AID 2283080); conditions: primary human HUVEC with PBMC; actives raise or lower the signal
# Procedure, shortened: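 Readout is IL-1a level by ELISA, 24 h post-dose, fitted as gain or loss relative to DMSO. System: LPS-activated human primary co-culture of vascular endothelium and peripheral blood mononuclear cells, with parallel SRB total-protein cytotoxicity.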
# [2] = read-out: Monocyte Chemoattractant Protein-1 (MCP1), CCL2 (gene 6347); test: BSK_LPS_MCP1: BioMAP Diversity Plus: LPS Assay for Monocyte Chemoattractant Protein-1 (MCP1) Biomarker Activity (AID 2283081); conditions: primary human HUVEC with PBMC; actives raise or lower the signal;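 on AC50: co-culture stimulated with LPS; secreted MCP-1 protein quantified by ELISA in culture supernatant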
# Procedure, shortened: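 Secreted MCP-1 read by ELISA at 24 h post-dosing in an LPS-activated co-culture of endothelial cells with peripheral blood mononuclear cells. Fits run in both directions, DMSO as baseline; parallel SRB staining tracks overt cytotoxicity.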
# [3] = BSK_LPS_PGE2: BioMAP Diversity Plus: LPS Assay for Prostaglandin E2 (PGE2) Biomarker Activity (AID 2283082); conditions: primary human HUVEC with PBMC; actives raise or lower the signal;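 on AC50: secreted prostaglandin E2 measured by ELISA in LPS-stimulated co-culture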
# Procedure, shortened: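 Primary human endothelial cells and blood mononuclear cells, co-cultured with LPS, receive test chemical; PGE2 ELISA follows at 24 h, with SRB-stained parallel cultures flagging cytotoxicity.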
# [4] = read-out: Macrophage colony-stimulating factor (MCSF), CSF1 (gene 1435); test: BSK_LPS_MCSF: BioMAP Diversity Plus: LPS Assay for Macrophage colony-stimulating factor (MCSF) Biomarker Activity (AID 2283083); conditions: primary human HUVEC with PBMC; actives raise or lower the signal
# Procedure, shortened: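 Bidirectional fitting against DMSO was applied to M-CSF levels read by ELISA at 24 h post-dose. The system pairs human umbilical vein endothelium with peripheral blood mononuclear cells; parallel SRB staining tracked cytotoxicity.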
# [5] = read-out: Tissue Factor, F3 (gene 2152); test: BSK_LPS_TissueFactor: BioMAP Diversity Plus: LPS Assay for Tissue Factor Biomarker Activity (AID 2283084); conditions: primary human HUVEC with PBMC; actives raise or lower the signal
# Procedure, shortened: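 Compound was added to an endothelial cell/PBMC co-culture, and after 24 h tissue factor (CD142) was read by ELISA. Gain or loss of signal was fitted against a DMSO baseline, and parallel SRB staining (560 nm) tracked overt cytotoxicity.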
# [6] = read-out: Tumor necrosis factor (Homo sapiens) (UniProt P01375); test: BSK_LPS_TNFa: BioMAP Diversity Plus: LPS Assay for Tumour Necrosis Factor alpha (TNFa) Biomarker Activity (AID 2283085); conditions: primary human HUVEC with PBMC; actives raise or lower the signal;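 on AC50: TNFa protein level quantified by ELISA in the co-culture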
# Procedure, shortened: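 ELISA-based TNFa endpoint in a human endothelial–PBMC co-culture sampled 24 h post-exposure. Curves were fitted in both directions using DMSO as baseline of activity.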
# [7] = read-out: Vascular cell adhesion molecule 1 (VCAM1), VCAM1 (gene 7412); test: BSK_LPS_VCAM1: BioMAP Diversity Plus: LPS Assay for Vascular cell adhesion molecule 1 (VCAM1) Biomarker Activity (AID 2283086); conditions: primary human HUVEC with PBMC; actives raise or lower the signal
# Procedure, shortened: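 Measured by ELISA: VCAM-1 in LPS-activated HUVEC/PBMC co-cultures 24 h after treatment. Values reflect bidirectional fitting with DMSO as baseline.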
# [8] = read-out: CD38, CD38 (gene 952); test: BSK_SAg_CD38: BioMAP Diversity Plus: SAg Assay for CD38 Biomarker Activity (AID 2283087); conditions: primary human HUVEC with PBMC; actives raise or lower the signal
# Procedure, shortened: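 Measures CD38 on a human endothelial/PBMC co-culture driven by SEB and TSST-1, 24 h after compound exposure, using ELISA with fluorescence detection; DMSO defines baseline for bidirectional curve fitting.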
# [9] = read-out: CD40, CD40 (gene 958); test: BSK_SAg_CD40: BioMAP Diversity Plus: SAg Assay for CD40 Biomarker Activity (AID 2283088); conditions: primary human HUVEC with PBMC; actives raise or lower the signal
# Procedure, shortened: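 CD40 is measured by fluorescence ELISA in an endothelial/PBMC primary human co-culture at 24 h post-dose. Fitting is bidirectional, DMSO baseline. Parallel SRB staining (560 nm) flags cytotoxicity.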
# [10] = read-out: CD69, CD69 (gene 969); test: BSK_SAg_CD69: BioMAP Diversity Plus: SAg Assay for CD69 Biomarker Activity (AID 2283089); conditions: primary human HUVEC with PBMC; actives raise or lower the signal;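 on AC50: cell surface CD69 protein quantified by ELISA with fluorescence detection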
# Procedure, shortened: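 ELISA, fluorescence read-out: CD69 on human umbilical vein endothelial cell + PBMC co-culture, 24 h post-dosing. Gain or loss of signal fitted bidirectionally against DMSO baseline.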
# [11] = read-out: Monocyte Chemoattractant Protein-1 (MCP1), CCL2 (gene 6347); test: BSK_SAg_MCP1: BioMAP Diversity Plus: SAg Assay for Monocyte Chemoattractant Protein-1 (MCP1) Biomarker Activity (AID 2283090); conditions: primary human HUVEC with PBMC; actives raise or lower the signal
# Procedure, shortened: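 Values derive from bidirectional fitting of ELISA-measured MCP1 against DMSO controls. Readings were taken 24 h after dosing human vascular endothelial cells co-cultured with peripheral blood mononuclear cells under superantigen stimulation.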
# [12] = read-out: E-selectin (Homo sapiens) (UniProt P16581); test: BSK_SAg_Eselectin: BioMAP Diversity Plus: SAg Assay for Eselectin Biomarker Activity (AID 2283091); conditions: primary human HUVEC with PBMC; actives raise or lower the signal
# Procedure, shortened: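 Cell-surface E-selectin is read by ELISA at 24 h in the SAg co-culture of HUVEC and PBMC. Curves are fitted in both directions relative to DMSO. Parallel SRB total-protein staining tracks overt toxicity.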
# [13] = read-out: Monokine induced gamma interferon (MIG), CXCL9 (gene 4283); test: BSK_SAg_MIG: BioMAP Diversity Plus: SAg Assay for Monokine induced gamma interferon (MIG) Biomarker Activity (AID 2283092); conditions: primary human HUVEC with PBMC; actives raise or lower the signal
# Procedure, shortened: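 ELISA readout of MIG/CXCL9; primary human umbilical vein endothelial cells co-cultured with peripheral blood mononuclear cells; 24 h post-dose; gain/loss fit vs DMSO baseline.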
# [14] = BSK_SAg_PBMCCytotoxicity: PBMC Cytotoxicity Assessment in the BioMAP Diversity Plus: SAg Assay (AID 2283093); conditions: primary human HUVEC with PBMC;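 further: PBMC viability measured as Alamar Blue reduction fluorescence at 546/580 nm; fitted both ways against DMSO so a hit may be loss or gain of signal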;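 on AC50: PBMC superantigen activated with SEB plus TSST-1 one hour after compound addition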
# Procedure, shortened: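 Alamar Blue reduction (6 h, 546/580 nm) reports PBMC cytotoxicity after 90 h superantigen activation (SEB, TSST-1; 20 ng/mL final each) with 1 h compound pre-treatment. Gain or loss of signal fitted versus DMSO.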
# [15] = read-out: Interleukin-8 (IL8), CXCL8 (gene 3576); test: BSK_SAg_IL8: BioMAP Diversity Plus: SAg Assay for Interleukin-8 (IL8) Biomarker Activity (AID 2283094); conditions: primary human HUVEC with PBMC; actives raise or lower the signal
# Procedure, shortened: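 Primary human endothelial cells with PBMC, exposed 24 h; IL-8 determined by ELISA, analysed bidirectionally relative to DMSO.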
# [16] = BSK_SAg_Proliferation: Cell Proliferation Assessment in the BioMAP Diversity Plus: SAg Assay (AID 2283095); conditions: primary human HUVEC with PBMC;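 further: relative cell number as total protein by SRB absorbance in sub-confluent culture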
# Procedure, shortened: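 A human primary co-culture of umbilical vein endothelium and blood mononuclear cells receives compound; relative cell number is quantified at 96 h by SRB staining and 560 nm absorbance, with DMSO-referenced bidirectional curve fitting.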
# [17] = BSK_SAg_SRB: Viability Assessment in the BioMAP Diversity Plus: SAg Assay (AID 2283096); conditions: primary human HUVEC with PBMC;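 further: cells read one day after compound addition; hits may be either gain or loss of signal compared with DMSO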
# Procedure, shortened: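 This overt-cytotoxicity endpoint quantifies protein in human endothelial/PBMC co-cultures at 24 h using SRB absorbance (560 nm) after trichloroacetic acid fixation. Values reflect signal change from the DMSO negative control, fitted bidirectionally.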
# [18] = target: human CYP2D6, CYP2D6 (gene 1565) (UniProt P10635); test: NVS_ADME_hCYP2D6: NovaScreen (NVS) CYP450-related Enzyme Activity (ADME) Assay for human CYP2D6 (AID 2283107; active means hit-call score of the fitted dose curve at least 0.9, where 1 is the maximum)
# Procedure, shortened: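 Fluorescence readout of recombinant CYP2D6 (insect-cell derived) activity after 1 h incubation with test chemical. Acetonitrile served as baseline, loss-of-signal direction. Single-concentration duplicate screening at 10 uM preceded concentration-response retesting.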
# Tumor necrosis factor (Homo sapiens), sequence (P01375 whole entry, looked up): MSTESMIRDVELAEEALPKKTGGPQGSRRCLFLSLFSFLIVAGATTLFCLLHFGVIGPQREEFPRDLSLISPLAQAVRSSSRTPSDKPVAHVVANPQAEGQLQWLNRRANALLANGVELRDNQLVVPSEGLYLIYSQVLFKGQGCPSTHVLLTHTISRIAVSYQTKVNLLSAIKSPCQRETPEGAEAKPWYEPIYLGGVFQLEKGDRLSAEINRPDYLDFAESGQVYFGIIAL
# E-selectin (Homo sapiens), sequence (P16581 whole entry, looked up): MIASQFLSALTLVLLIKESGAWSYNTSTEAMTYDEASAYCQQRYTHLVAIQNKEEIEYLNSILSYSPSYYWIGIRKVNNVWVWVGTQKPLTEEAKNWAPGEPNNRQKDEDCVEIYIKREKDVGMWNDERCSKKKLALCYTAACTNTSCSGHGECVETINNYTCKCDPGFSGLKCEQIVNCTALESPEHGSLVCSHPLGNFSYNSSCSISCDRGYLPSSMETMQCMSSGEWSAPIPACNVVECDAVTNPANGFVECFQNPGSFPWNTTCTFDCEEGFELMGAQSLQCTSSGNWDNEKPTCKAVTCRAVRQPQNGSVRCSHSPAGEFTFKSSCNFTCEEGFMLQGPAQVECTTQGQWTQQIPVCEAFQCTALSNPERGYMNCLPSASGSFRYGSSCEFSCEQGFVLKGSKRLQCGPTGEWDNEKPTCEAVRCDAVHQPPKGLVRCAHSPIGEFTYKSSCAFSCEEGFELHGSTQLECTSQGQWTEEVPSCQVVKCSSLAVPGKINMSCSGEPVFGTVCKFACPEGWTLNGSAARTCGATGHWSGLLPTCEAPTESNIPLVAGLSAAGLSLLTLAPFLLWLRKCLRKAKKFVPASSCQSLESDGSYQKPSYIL
# human CYP2D6, CYP2D6 (gene 1565), sequence (P10635 whole entry, looked up): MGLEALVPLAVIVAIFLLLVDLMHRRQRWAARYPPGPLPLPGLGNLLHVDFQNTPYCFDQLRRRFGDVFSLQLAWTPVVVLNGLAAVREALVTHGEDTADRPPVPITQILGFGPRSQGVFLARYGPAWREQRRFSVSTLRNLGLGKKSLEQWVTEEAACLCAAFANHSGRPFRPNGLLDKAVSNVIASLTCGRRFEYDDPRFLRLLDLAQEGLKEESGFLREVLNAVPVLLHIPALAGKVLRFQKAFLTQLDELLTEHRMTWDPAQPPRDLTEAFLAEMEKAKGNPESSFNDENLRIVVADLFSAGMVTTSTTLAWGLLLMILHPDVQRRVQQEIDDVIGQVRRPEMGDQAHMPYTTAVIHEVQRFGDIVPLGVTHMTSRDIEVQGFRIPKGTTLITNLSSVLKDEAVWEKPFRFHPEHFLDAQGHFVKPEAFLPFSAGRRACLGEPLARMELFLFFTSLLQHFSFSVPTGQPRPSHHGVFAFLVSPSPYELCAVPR
smiles,measurement,setting,value
OCC(F)(F)C(F)(F)C(F)(F)C(F)F,outcome,[1],inactive
same,outcome,[2],inactive
same,outcome,[3],inactive
same,outcome,[4],inactive
same,outcome,[5],inactive
same,outcome,[6],inactive
same,outcome,[7],inactive
same,outcome,[8],inactive
same,outcome,[9],inactive
same,outcome,[10],inactive
same,outcome,[11],inactive
same,outcome,[12],inactive
same,outcome,[13],inactive
same,outcome,[14],inactive
same,outcome,[15],inactive
same,outcome,[16],inactive
same,outcome,[17],inactive
FC(F)(F)C(F)(F)C(F)(F)C(F)(F)C(F)(F)CCI,outcome,[1],inactive
same,outcome,[2],inactive
same,outcome,[3],inactive
same,outcome,[4],inactive
same,outcome,[5],inactive
same,outcome,[6],inactive
same,outcome,[7],inactive
same,outcome,[8],inactive
same,outcome,[9],inactive
same,outcome,[10],inactive
same,outcome,[12],inactive
same,outcome,[13],inactive
same,outcome,[14],inactive
same,outcome,[15],inactive
same,AC50,[16],44 µM (active)
same,outcome,[16],inactive
same,outcome,[17],inactive
CCO[Si](CCC(F)(F)C(F)(F)C(F)(F)C(F)(F)C(F)(F)C(F)(F)F)(OCC)OCC,outcome,[1],inactive
same,outcome,[2],inactive
same,outcome,[3],inactive
same,outcome,[4],inactive
same,outcome,[5],inactive
same,outcome,[6],inactive
same,outcome,[7],inactive
same,outcome,[8],inactive
same,outcome,[9],inactive
same,outcome,[12],inactive
same,outcome,[13],inactive
same,outcome,[14],inactive
same,outcome,[15],inactive
same,outcome,[16],inactive
same,outcome,[17],inactive
CCCCCCCCCCCCCCCC[N+](C)(C)Cc1ccccc1,AC50,[1],9.26 µM (active)
same,AC50,[2],11.4 µM (active)
same,outcome,[3],inactive
same,AC50,[4],1.74 µM (active)
same,AC50,[5],10.7 µM (active)
same,AC50,[6],3.79 µM (active)
same,AC50,[7],3.77 µM (active)
same,AC50,[8],13 µM (active)
same,AC50,[9],14.7 µM (active)
same,AC50,[10],12.4 µM (active)
same,AC50,[11],2.97 µM (active)
same,AC50,[12],20 µM (active)
same,AC50,[13],2.96 µM (active)
same,AC50,[14],1.17 µM (active)
same,AC50,[15],10 µM (active)
same,AC50,[16],0.456 µM (active)
same,AC50,[17],5.21 µM (active)
same,AC50,[18],401 nM (active)
CC(C)(C)C(=O)CC(=O)C(F)(F)C(F)(F)C(F)(F)F,outcome,[1],inactive
same,outcome,[2],inactive
same,AC50,[3],30 µM (active)
same,outcome,[3],inactive
same,outcome,[4],inactive
same,outcome,[5],inactive
same,outcome,[6],inactive
same,outcome,[7],inactive
same,outcome,[8],inactive
same,outcome,[9],inactive
same,outcome,[10],inactive
same,AC50,[12],41.1 µM (active)
same,outcome,[12],inactive
same,outcome,[13],inactive
same,AC50,[14],53.9 µM (active)
same,outcome,[14],inactive
same,outcome,[15],inactive
same,outcome,[16],inactive
same,outcome,[17],inactive
FC(F)(F)C(F)(F)C(F)(F)C(F)(F)C(F)(F)C(F)(F)C(F)(F)Br,outcome,[1],inactive
same,outcome,[2],inactive
same,outcome,[3],inactive
same,outcome,[4],inactive
same,outcome,[5],inactive
same,outcome,[6],inactive
same,outcome,[7],inactive
same,outcome,[8],inactive
same,outcome,[9],inactive
same,outcome,[12],inactive
same,outcome,[13],inactive
same,outcome,[14],inactive
same,outcome,[15],inactive
same,outcome,[16],inactive
same,outcome,[17],inactive
